# Experimental data taken from PubChem BioAssay (NCATS).
# Unmarked numbers belong to inactive results. Calls follow the shape of the dose curve; as a rule, active = well fitted curve in the direction sought with a large enough effect; inconclusive = small, poorly fitted or top-dose-only effect, or another doubt; inactive = no such curve, though single readings can be large or run the other way.
# Experiment: Cellular Toxicity (caspase-3) HUV-EC-C (AID 656);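 also: cells exposed to compound for 16 h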
# Conditions: HUV-EC-C cells, caspase-3 activation (apoptosis), vehicle = 0, 100 µM tamoxifen = 100%; series mostly up to 92.2 µM; caspase-3 activation: at the top concentration
# Source text: NIH Chemical Genomics Center [NCGC]
# NIH Molecular Libraries Screening Centers Network [MLSCN]
# National Institutes of Environmental Health Sciences [NIEHS]
# National Toxicology Program [NTP]
# We have developed a 1536-well cell-based assay for quantitative high throughput screening (qHTS) against a number of cell lines to determine in vitro caspase 3/7 of small molecules. This particular assay uses the HUV-EC-C cell line which is derived from normal human vascular endothelial cells.
# NCGC Assay Protocol Summary:
# The Caspase-Glo 3/7 assay (Promega) is a homogeneous method to measure caspase-3 and caspase-7 activities in cultured cells. The quantitation of caspase 3/7 activity is based on the cleavage of a peptide-aminoluciferin substrate. After caspase cleaves the substrate the free aminoluciferin is liberated and serves as the substrate of luciferase, which generates the light. The luminescent signal is proportional to amount of caspase 3/7 activity present.
# Using the Caspase-Glo 3/7 assay, the amount of caspase 3/7 activity was measured in the HUV-EC-C cell line with complete culture medium following compound treatment for 16 hours. The assay was performed in opaque white 1536-well plates. In the screen, tamoxifen and doxorubicin were used as positive controls. Library compounds were measured for their ability to cause the activation of caspase 3/7 in the cell line, as reflected by an increase in luminescence signal, in a concentration-dependent manner. Data were normalized to the controls for basal activity (DMSO only) and 100% stimulation (100 uM tamoxifen). AC50 values were determined from concentration-response data modeled with the standard Hill equation.
# qHTS protocol for caspase 3/7 assay in HUV-EC-C cell line
# [Step] [Parameter] [Value] [Description]
# 1. Reagent; 5 uL; 1000 HUV-EC-C cells/well
# 2. Time; 5 hr; 37 °C incubation
# 4. Controls; 23 nL; Tamoxifen 0.23 uM to 100 uM & doxorubicin 7.0 pM to 100 uM
# 5. Time; 16 hr; 37 °C incubation
# 6. Reagent; 5 uL; Caspase-Glo 3/7 reagent
# 7. Time; 20 min; Room Temperature
# 8. Detection; Luminescence; Viewlux plate reader
# Keywords: caspase 3/7, apoptosis, HUV-EC-C cell line, luminescence, NTPHTS, NTPHTS_NCGC, NIEHS, EPA, DSSTox, MLSMR, MLSCN, NIH Roadmap, qHTS, NCGC
row,SMILES,caspase-3 activation
1,c1ccoc1,-2.94%
2,CCCCOC(=O)c1ccccc1N,-3.19%
3,COC(=O)Nc1nc2ccccc2[nH]1,-3.65%
4,N#CC(Cl)(Cl)Cl,-0.295%
5,Nc1ccc(-c2ccc(N)c(Cl)c2)cc1Cl,1.53%
6,CC(C)(COCC1CO1)COCC1CO1 (stereo not given),4.01%
7,Oc1cccc(Cl)c1,0.548%
8,ClCC(Cl)Cl,1.94%
9,C1CC2OC2CC1C1CO1 (stereo not given),-1.81%
10,O=C(O)c1cccc(Cl)c1,-5.46%
11,Nc1ccc(Cc2ccc(N)c(Cl)c2)cc1Cl,-5.52%
12,Nc1ccccc1-c1ccccc1,-1.04%
13,Clc1cccc(Cl)c1Cl,-1.9%
14,Nc1ccc(Cl)c(Cl)c1,-2.21%
15,N#CCBr,-1.03%
16,Clc1cccc(Cl)c1,3.99%
17,[N-]=[N+]=[N-],0.611%
18,O=[N+]([O-])c1cccc2c([N+](=O)[O-])cccc12,-2%
19,Nc1ccc([N+](=O)[O-])cc1N,-1.16%
20,CCCC[N+](=O)[O-],6.17%

row,SMILES,caspase-3 activation
1,N#CCc1ccccc1,-2.13%
2,ClC(Cl)(Cl)C(Cl)(Cl)Cl,-5.87%
3,O=[N+]([O-])c1ccccc1CCl,-2.22%
4,CC(Cl)(Cl)Cl,-1.72%
5,Oc1cc(Cl)c(Cl)c(Cl)c1Cl,-0.118%
6,O=[N+]([O-])c1ccc(Cl)c(Cl)c1Cl,-2.32%
7,CSSC,1.72%
8,CC[N+](=O)[O-],-2.14%
9,CCCCNC(=O)n1c(NC(=O)OC)nc2ccccc21,-7.05%
10,ClCCOCOCCCl,3.91%
11,CC12CC1(C)C(=O)N(c1cc(Cl)cc(Cl)c1)C2=O (stereo not given),0.459%
12,ClCC(Cl)CCl,-0.0321%
13,C=CC(=O)OC,-2.46%
14,Oc1cc(Cl)ccc1Cl,1.43%
15,CN(C)c1ccc(N(C)C)cc1,-4.65%
16,COc1ccc(C=O)cc1,5.12%
17,BrCC(Br)C1CCC(Br)C(Br)C1 (stereo not given),-0.987%
18,CC(C#N)CCC#N (stereo not given),0.461%
19,Clc1ccc(C(c2ccccc2Cl)C(Cl)(Cl)Cl)cc1 (stereo not given),-0.395%
20,CN(C)C(=O)Nc1cccc(C(F)(F)F)c1,-1.34%
